Activity calls are given as the source filed them. The calls were made as follows: active = hit-call score of the fitted dose curve at least 0.9, where 1 is the maximum; inactive = score below 0.9.
test: ATG_TA_CIS: Attagene CIS-FACTORIAL HepG2 Assay for human TA Basal Promoter (AID 2282964); details: HepG2 Attagene CIS-factorial TA basal promoter reporter; actives raise or lower the signal
Procedure: ATG_CIS is a cell-based, multiplexed-readout assay that uses HepG2, a human liver cell line, with measurements taken at 24 hours after chemical dosing in a 24-well plate.ATG_TA_CIS is one of 52 assay component(s) measured or calculated from the ATG_CIS assay. It is designed to make measurements of mRNA induction, a form of inducible reporter, as detected with fluorescence intensity signals by Reverse transcription polymerase chain reaction (RT-PCR) and Capillary electrophoresis technology.Data from the assay component ATG_TA_CIS was analyzed into 1 assay endpoint. This assay endpoint, ATG_TA_CIS, was analyzed with bidirectional fitting relative to DMSO as the negative control and baseline of activity. Using a type of inducible reporter, measures of mRNA for gain or loss-of-signal activity can be used to understand the background control at the transcription factor-level as they relate to the gene . Furthermore, this assay endpoint can be referred to as a secondary readout, because this assay has produced multiple assay endpoints where this one serves a background control function. To generalize the intended target to other relatable targets, this assay endpoint is annotated to the background measurement intended target family, where the subfamily is internal marker.
Human liver HepG2 cells are transiently transfected with multiple reporter transcription units (MRTUs) in 6-well plates using FuGene 6 reagent (Roche; 3 ml FuGene/1 mg DNA). The MRTU constructs are regulated by a cis-regulating element (promoter). […] A major difference between the CIS and TRANS system is that in CIS activities of endogenous TFs are measured, whereas the TRANS assay evaluates changes in activities of exogenous, chimeric NR-Gal4 proteins. […] At the end of 24 hour incubation, total RNA was isolated using TriZol reagent (Invitrogen). The isolated RNA is then reverse-transcribed using oligo(dT) primer and Mo-MLV reverse transcriptase (Invitrogen) with DNAse I (Ambion) treatment for 30 min. The one-tenth of the produced cDNA was amplified by PCR using Taq DNA polymerase (Invitrogen) and two reporter sequence-specific primers. The PCR products were fluorescently labeled by primer extension with 6-arboxyfluorescein (6-FAM) 5'-labeled reporter sequence-specific primer (2 min at 95 C, 20 s at 68 C and 10 min at 72 C) and these products were digested with 5U of HpaI (New England Biolabs) for 2h at 37 C. The fragments were purified using Qiaquick PCR columns (Qiagen), analyzed on an ABI 3130xL genetic analyzer (Applied Biosystems) with peak positions identified by using a set of X-rhodamine (ROX)-labeled MapMarker1000 molecular weight standards (BioVentures). The raw capillary electrophoresis data was processed using Attagraph software (Attagene).

outcome, inactive:
O=C1CCCCCN1SSN1CCCCCC1=O
COc1ccc([C@@H]2CC(=O)c3c(O)cc(O[C@@H]4O[C@H](CO[C@@H]5O[C@@H](C)[C@H](O)[C@@H](O)[C@H]5O)[C@@H](O)[C@H](O)[C@H]4O)cc3O2)cc1OC
Cc1ccc2c(c1)C(=O)c1ccccc1C2=O
COC(=O)c1sccc1S(N)(=O)=O
[Cl][Nd]([Cl])[Cl]
C[C@]12CCC(=O)C=C1CC[C@@H]1[C@@H]2C(=O)C[C@@]2(C)[C@H]1CC[C@]2(O)C(=O)CO
C[C@]12C=CC(=O)C=C1CC[C@@H]1[C@@H]2[C@@H](O)C[C@@]2(C)[C@H]1CC[C@]2(O)C(=O)CO
CC(C)CCCC(C)CC=O (stereo not given)
CCOC(F)(F)C(F)(F)C(F)(F)C(F)(F)F
CCCCCc1ccc(Cl)cc1
CCCCCC/C=C/C=O
CCN(CC#N)c1cccc(C)c1
CC(CC=O)CCCC(C)(C)O (stereo not given)
O=C1CCCC1
[Cl][Bi]([Cl])([c]1ccccc1)([c]1ccccc1)[c]1ccccc1
CC(C)(C)C1CCCCC1=O (stereo not given)
CC=CC(=O)N(CC)c1ccccc1C
O=C1c2cccc(O)c2C(=O)c2c(O)cc(CO)cc21
O=C(C=Cc1ccccc1)OCc1ccccc1
CC1(C)O[C@@H]2C[C@H]3[C@@H]4C[C@H](F)C5=CC(=O)CC[C@]5(C)[C@H]4[C@@H](O)C[C@]3(C)[C@]2(C(=O)CO)O1
COC(=O)c1c(C)cc(O)c(C)c1O
c1ccc2c(c1)ccc1cc3c(ccc4ccccc43)cc12
O=CC1CC1
CC(=O)Oc1ccc(C)cc1
CCOC(=O)CC(C(C)=O)C(C)=O
FC(F)=C(F)OC(F)(F)C(F)(F)C(F)(F)F
C=CC(=O)OCCC(=O)O
c1c[nH]cn1
O=S1(=O)OC(c2ccc(O)cc2)(c2ccc(O)cc2)c2ccccc21
CC(=O)OC(C)C
CC(C)c1ccc(C#N)cc1
c1ccc(CNCc2ccccc2)cc1
SCCc1cnccn1
CC(=O)NS(=O)(=O)c1ccc(N)cc1
O=C(O)CC(C(=O)O)C(CC(=O)O)C(=O)O (stereo not given)
c1cc(N(CC2CO2)CC2CO2)ccc1OCC1CO1 (stereo not given)
C1=CCCC1
OCCNCc1ccccc1

AC50, active:
C#CC1(O)CC[C@H]2[C@@H]3CCC4=CCCC[C@@H]4[C@H]3CC[C@@]21C (stereo not given in full) 16.7 µM
O=C(C(Cl)Cl)N1CCOC12CCCCC2 12 µM
